Bioassay records from PubChem.
Shown is part of a subset that was picked to be rich in hits.
Cycloheximide cs = counter-screen for Shiga toxin inhibitors: cycloheximide protein synthesis inhibition; cell reporter, cycloheximide protein synthesis inhibition counterscreen; max response, %; 300,000 tested, 12% active; in the data active means max response mostly above about 13%, no sharp cut-off; inactive means mostly below about 14%; further: read at 38.3 µM for the half of the compounds with a filed dose
Tb PYK inh = T. brucei pyruvate kinase inhibition; TbPYK enzyme, Kinase-Glo Plus ATP luminescence, 45 min; Potency, µM (top dose mostly 76.8 µM), actives largely listed as inhibitors; 410,000 tested, 0.12% active; further: nearly all actives have a fitted effect of over 50% in size
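Readout: single end-point luminescence (Kinase-Glo Plus, 10 min). Reaction conditions were TbPYK/substrate plus 130 uM ADP, 45 min at RT, pH 7.2 TEA buffer. No-enzyme wells served as controls, and data were normalized before concentration-response fitting.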
SARS PLpro yeast = SARS-CoV PLP inhibition in yeast. Potency, µM (doses to about 32.9 µM), most hits filed as activators. S. cerevisiae expressing SARS-CoV PLpro, growth rescue. 330,000 tested, 0.19% active; calls by dose curve; further: nearly all actives have a fitted effect of over 55% in size
LmPK inhibitor = blocks Leishmania mexicana pyruvate kinase activity; 290,000 tested, 0.37% active; Q27686; purified LmPK, Kinase-Glo ATP luminescence, 1 h; Potency, µM (series often up to 57.5 µM), actives largely listed as inhibitors
Target sequence (Q27686 whole entry, looked up): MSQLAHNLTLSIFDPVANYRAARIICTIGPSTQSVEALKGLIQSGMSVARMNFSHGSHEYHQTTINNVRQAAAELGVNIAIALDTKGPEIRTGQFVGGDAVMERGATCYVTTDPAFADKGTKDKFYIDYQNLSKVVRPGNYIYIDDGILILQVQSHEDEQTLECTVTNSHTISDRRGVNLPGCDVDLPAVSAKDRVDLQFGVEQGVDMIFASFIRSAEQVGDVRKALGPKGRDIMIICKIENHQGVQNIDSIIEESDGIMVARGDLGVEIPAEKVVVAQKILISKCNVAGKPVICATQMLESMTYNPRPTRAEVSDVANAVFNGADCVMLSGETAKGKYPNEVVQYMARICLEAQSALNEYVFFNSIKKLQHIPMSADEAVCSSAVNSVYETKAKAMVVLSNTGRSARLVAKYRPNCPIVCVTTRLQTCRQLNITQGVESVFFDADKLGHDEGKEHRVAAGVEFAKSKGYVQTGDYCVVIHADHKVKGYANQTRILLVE
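Purified LmPK (0.1 nM) converted ADP (0.1 mM) to ATP with PEP (0.5 mM) in imidazole buffer pH 7.2 with KCl and MgCl2, 1 h at room temperature. ATP was read by Kinase-Glo luminescence; data normalized to uninhibited and no-enzyme controls.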
NS1 function inh = inhibitors of influenza NS1 protein function; Potency, µM (highest dose often 46.1 µM); 270,000 tested, 0.4% active; calls by dose curve; further: actives are rising curves; nearly all actives have a fitted effect of over 50% in size
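A cell-based growth assay was used: compounds that relieve NS1-induced slow growth of budding yeast raise OD600. Assay medium was yeast nitrogen base with ammonium sulphate and -URA supplement, pH 6.0, with 2% galactose.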
Shiga toxin inh = Shiga toxin inhibition. Vero cells, Shiga toxin protein synthesis inhibition reporter. inhibition, % at 38.7 µM. 290,000 tested, 9.2% active; in the data active means inhibition mostly above about 28%, no sharp cut-off; inactive means mostly below about 43%
A number is an active result. Unless noted, the call rests on the fitted dose curve; in most records, active means well fitted curve in the direction sought with a large enough effect; inconclusive means small, poorly fitted or top-dose-only effect, or another doubt; inactive means no such curve, though single readings can be large; an effect the other way counts as inactive or inconclusive.

For COc1ccc(-c2noc(N(C)CC(=O)Nc3cccc(C(F)(F)F)c3)n2)cc1 the results were Cycloheximide cs 21, Tb PYK inh inactive, SARS PLpro yeast inactive, LmPK inhibitor inactive, NS1 function inh inactive and Shiga toxin inh inactive.
COc1cccc(-c2cc(C(=O)NCc3ccc(F)cc3)no2)c1 was read as Tb PYK inh inactive.
`O=C(CSc1nnc(COc2ccccc2F)n1-c1ccccc1)NCc1ccco1` gave Cycloheximide cs 19.4, Tb PYK inh inactive, SARS PLpro yeast inactive, LmPK inhibitor inactive, NS1 function inh inactive and Shiga toxin inh 53.2.
CC(C)CN(C(=O)c1ccco1)c1nc2ccccc2s1 was read as Cycloheximide cs active, Tb PYK inh inactive, SARS PLpro yeast inactive, LmPK inhibitor inactive, NS1 function inh inactive and Shiga toxin inh inactive.
`COc1ccc(C2=NS(=O)(=O)N(C)C(C(=O)Nc3ccc(OC(F)(F)F)cc3)=C2)cc1` gave Tb PYK inh inactive.
`Cc1ccc(NC(=O)N2CCc3ccccc3C2)cc1C` gave Cycloheximide cs 78, Tb PYK inh inactive, SARS PLpro yeast inactive, LmPK inhibitor inactive, NS1 function inh inactive and Shiga toxin inh 152.
For CCc1ccc(CNC(=O)c2sc3nc[nH]c(=O)c3c2C)cc1 the results were Tb PYK inh inactive.
Screening CCCCCC(=O)Nc1nc2ccccc2[nH]1 returned Cycloheximide cs 32, Tb PYK inh inactive, SARS PLpro yeast inactive, LmPK inhibitor inactive, NS1 function inh inactive and Shiga toxin inh 62.
`CCOC(=O)CC1CCCCN1C(=O)c1ccc2oc(CCc3ccccc3)nc2c1` (stereo not drawn) gave Cycloheximide cs 17, Tb PYK inh inactive, SARS PLpro yeast inactive, LmPK inhibitor inactive, NS1 function inh inactive and Shiga toxin inh 34.
Screening COc1ccc(CCNC(=O)Nc2ccc3c(c2)c(=O)n(C)n3Cc2ccc(Cl)cc2)cc1OC returned Tb PYK inh inactive.
Screening Cc1noc(C)c1NC(=O)N(C)C[C@@H]1Oc2ccc(NS(=O)(=O)c3c(C)noc3C)cc2C(=O)N([C@H](C)CO)C[C@H]1C returned Tb PYK inh inactive and SARS PLpro yeast inactive.
Screening O=C(NCc1ccco1)c1ccc(-c2cccc(Cl)c2)o1 returned Cycloheximide cs 52, Tb PYK inh inactive, SARS PLpro yeast inactive, LmPK inhibitor inactive, NS1 function inh inactive and Shiga toxin inh 71.
Cc1ccc(N2CC(C(=O)NCCS(=O)(=O)N3CCN(c4ccccc4)CC3)CC2=O)cc1C (stereo not drawn) was read as Cycloheximide cs inactive, Tb PYK inh inactive, SARS PLpro yeast inactive, LmPK inhibitor inactive, NS1 function inh inactive and Shiga toxin inh inactive.
For Cc1cc(C(=O)Nc2ccccc2)oc1C the results were Cycloheximide cs 38.7, Tb PYK inh inactive, SARS PLpro yeast inactive, LmPK inhibitor 15.8µM, NS1 function inh inactive and Shiga toxin inh 120.9.
For COc1ccc(C(=O)Nn2c(SCc3cccc([N+](=O)[O-])c3)nc3ccccc3c2=O)cc1 the results were Cycloheximide cs 60.6, Tb PYK inh inactive, SARS PLpro yeast inactive, LmPK inhibitor inactive, NS1 function inh inconclusive and Shiga toxin inh 113.7.
`Cc1cccc(-n2c(-c3csc(C(C)C)c3)n[nH]c2=S)c1` gave Cycloheximide cs inactive, Tb PYK inh inconclusive, SARS PLpro yeast inactive, LmPK inhibitor 10µM, NS1 function inh inactive and Shiga toxin inh inactive.
CN1CCN(C(=O)/C=C/c2ccc(C#N)cc2)CC1 was read as Cycloheximide cs inactive, Tb PYK inh inactive, SARS PLpro yeast inactive, LmPK inhibitor inactive, NS1 function inh inactive and Shiga toxin inh inactive.
`Cc1ccc(N2CC(NC(=O)c3ccccc3C(F)(F)F)CC2=O)cc1C` (stereo not drawn) gave Tb PYK inh inactive.
`COc1cccc(N2C(=NC(=O)c3ccccc3)SC3CS(=O)(=O)CC32)c1` (stereo not drawn) gave Cycloheximide cs inactive, Tb PYK inh inactive, SARS PLpro yeast inactive, LmPK inhibitor inactive, NS1 function inh inactive and Shiga toxin inh inactive.
Screening CCOc1ccc(S(=O)(=O)c2c(C(=O)c3ccc(CC)cc3)cnc3ccc(C)cc23)cc1 returned Tb PYK inh inactive.
Cc1ccc(OCC(=O)N2CCCc3ccccc32)cc1 was read as Cycloheximide cs inactive, Tb PYK inh inactive, SARS PLpro yeast inactive, LmPK inhibitor inactive, NS1 function inh inactive and Shiga toxin inh 33.
Screening Cc1ccc(NC(=O)CSc2ncn[nH]2)cc1 returned Cycloheximide cs 14, Tb PYK inh inactive, SARS PLpro yeast inactive, LmPK inhibitor inactive and Shiga toxin inh inactive.
For C[C@H]1CN([C@@H](C)CO)C(=O)Cc2cc(NC(=O)C3CC3)ccc2O[C@H]1CN(C)Cc1ccc(C(=O)O)cc1 the results were Tb PYK inh inactive and SARS PLpro yeast inactive.
Screening COc1ccc2cc3c(nc2c1)OCC3 returned Cycloheximide cs 20.0, Tb PYK inh inactive, SARS PLpro yeast inactive, LmPK inhibitor inactive, NS1 function inh inactive and Shiga toxin inh 101.9.
C/C(=N/Nc1nc(C)cc(C)n1)c1ccc(Br)cc1 was read as Cycloheximide cs inactive, Tb PYK inh inactive, SARS PLpro yeast inactive, LmPK inhibitor inactive and NS1 function inh inactive.
`Cn1c(=O)c2ncn(C)c2n(C)c1=O` gave Tb PYK inh inactive.
Screening Cc1cccc(NC(=O)COc2ccc(Br)cc2)n1 returned Cycloheximide cs 62.3, Tb PYK inh inactive, SARS PLpro yeast inactive, LmPK inhibitor inactive, NS1 function inh inactive and Shiga toxin inh 71.9.
Screening Cc1ccccc1NC(=S)NNC(=O)c1ccncc1 returned Cycloheximide cs inactive, Tb PYK inh inactive, SARS PLpro yeast inactive, LmPK inhibitor inactive, NS1 function inh inactive and Shiga toxin inh inactive.
For c1ccc2c(c1)CCN(c1nc3cc4c(cc3s1)OCCO4)C2 the results were Cycloheximide cs 34, Tb PYK inh inactive, SARS PLpro yeast inactive, LmPK inhibitor 22µM, NS1 function inh inactive and Shiga toxin inh inactive.
CC(=O)Nc1ccc(C(=O)Nc2ccc(S(=O)(=O)N3CCOCC3)cc2)cc1 was read as Cycloheximide cs 16, Tb PYK inh inactive, SARS PLpro yeast inactive, LmPK inhibitor inactive, NS1 function inh inactive and Shiga toxin inh inactive.
`CCOC(=O)CN1C(=O)C(C)(C)Oc2ccc(C(=O)Nc3ccccc3)cc21` gave Cycloheximide cs 13, Tb PYK inh inactive, SARS PLpro yeast inactive, LmPK inhibitor inactive, NS1 function inh inconclusive and Shiga toxin inh inactive.
Screening Cc1cc(C)n2nc(-c3ccccc3)cc2n1 returned Cycloheximide cs 57.2, Tb PYK inh inactive, SARS PLpro yeast inactive, LmPK inhibitor inactive, NS1 function inh inactive and Shiga toxin inh 77.1.
`O=C1CN(c2nc(-c3cccnc3)nc3scc(-c4ccccc4)c23)CCN1` gave Cycloheximide cs 19, Tb PYK inh inactive, SARS PLpro yeast inactive, LmPK inhibitor inactive and Shiga toxin inh inactive.
